Experimental data from the OligoGym collection.
Note: reference of the scale not given here.

Each sequence was assayed against ZNF599 (assay: pooled miR-30 sensor sort-seq; sequence = guide strand). Details: shRNA.
Sequence TTGTGGAGTGACTCGTTCCTGT has a sensor-assay potency score (higher = more potent) of -0.347. TAAATGCATGTTAACCACCAGG was tested, and the sensor-assay potency score (higher = more potent) was -1.03. TTATTTTAAAATATGCTTGAGA showed a sensor-assay potency score (higher = more potent) of -0.0715. Sequence AATCTCTTGAGGATCTCTGTGC has a sensor-assay potency score (higher = more potent) of -0.218. TTGAGAGTCACACTCATGGAGA showed a sensor-assay potency score (higher = more potent) of -0.714. With TTCCACATTCTCTACAAACATA the sensor-assay potency score (higher = more potent) was -1.71. For TATGGGTCCTCTTATGTCGGAT, the sensor-assay potency score (higher = more potent) was -0.578. TGAATCTTTAATATAATTCTTT gave a sensor-assay potency score (higher = more potent) of -0.316. TTGCACATTCTTTGCACTCCAA showed a sensor-assay potency score (higher = more potent) of -0.563. Sequence TTCTCTACAAACATAGGGCTTC has a sensor-assay potency score (higher = more potent) of 0.194. TTAGCTTTTCCTCATCTCTAGC was tested, and the sensor-assay potency score (higher = more potent) was -0.541.

These sequences were tested against ZNF609 in the same assay as above. Details: shRNA.
For TTTCTGTCCAGAACAGTGGGTT, the sensor-assay potency score (higher = more potent) was 0.109. TTGACATCCTCAGAAGTGCTGC was tested, and the sensor-assay potency score (higher = more potent) was 0.188. In the case of TTGACTTTCTTTAGCAGGCGAC, the sensor-assay potency score (higher = more potent) is reported as -0.497. Work on TTGGAGAATAGTAACTCTCAAA yielded a sensor-assay potency score (higher = more potent) of -1.39. For TAAACATATGTCCACATCCGGG, the sensor-assay potency score (higher = more potent) was -1.36. Sequence TCTTTTTCCATACACTTCCTTT has a sensor-assay potency score (higher = more potent) of -0.591. With TGATTTGACACTGTCTACCTTG the sensor-assay potency score (higher = more potent) was 0.639. TGAAACTGTAGATCTTGTCGGC showed a sensor-assay potency score (higher = more potent) of 0.618. Work on TTTGTGAGACAGATGCACCGTT yielded a sensor-assay potency score (higher = more potent) of 0.735. Work on TATTGGATCCATCTCTGCCTGT yielded a sensor-assay potency score (higher = more potent) of -0.575. TTGCAGTCACTACTTGTGCTTT gave a sensor-assay potency score (higher = more potent) of -0.589. TATCGTGGGAGACTTGCTCTTG was tested, and the sensor-assay potency score (higher = more potent) was -0.437.

What follows are sequences tested against ZNF630 in the same assay as above. Details: shRNA.
TAATTAGATGTGACTTCTGGGA showed a sensor-assay potency score (higher = more potent) of -0.376. Work on TTTCACATTGACTATCTCCATA yielded a sensor-assay potency score (higher = more potent) of -0.895. With TTCTTTCTTGCATAGCTCCTGT the sensor-assay potency score (higher = more potent) was 0.0285. In the case of TTCCATACTTAGTACATTCATA, the sensor-assay potency score (higher = more potent) is reported as -0.904. For TAGAATGAGATGTGACTTCAGG, the sensor-assay potency score (higher = more potent) was -0.186. Work on ATACTTAGTACATTCATAGGGT yielded a sensor-assay potency score (higher = more potent) of 0.067. For TAAGTCTGAATTAGACTTCAAG, the sensor-assay potency score (higher = more potent) was -0.977. In the case of TTGGACACTCAAAACACTCATA, the sensor-assay potency score (higher = more potent) is reported as -0.509. In the case of TTGCTTATGACTGAGAACTTTT, the sensor-assay potency score (higher = more potent) is reported as -0.853. Sequence ACACATACTACAAACATTGGGT has a sensor-assay potency score (higher = more potent) of -0.0412. TTATAATTTAGTAAGTCTGAAT showed a sensor-assay potency score (higher = more potent) of -1.16. Work on TATAATTAGATGTGACTTCTGG yielded a sensor-assay potency score (higher = more potent) of 0.548.

The sequences below were run against ZNF653 in the same assay as above. Details: shRNA.
TTTGTCACTGTCAGGGTCTGAG was tested, and the sensor-assay potency score (higher = more potent) was -0.472. TGAAGTTGTACTGCACCTCCGC was tested, and the sensor-assay potency score (higher = more potent) was -0.192. With TTGGATAAATAGAACTTCTTGC the sensor-assay potency score (higher = more potent) was -0.368.
